Experimental data from the supplement of paper PMC10849652.
Targets with a hit are over-represented here; the source holds about 8,800 in all. About 0.5% of all pairs of compound and target were hits.

Key:
Assay in all cases: log2 fold change, soluble protein after heating vs DMSO (PISA); higher = thermal stabilisation; K562 lysate, 10 uM; active = over 0.2 and 3.5 SD of the protein, either way, in both replicates (recomputed)
erlotinib = compound: C#Cc1cccc(Nc2ncnc3cc(OCCOC)c(OCCOC)cc23)c1 [erlotinib]
In short: (§1)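 A 30 min treatment with 10 μM compound was applied to crude K562 extract at 1 mg/mL protein in PBS pH 7.4 with 1 mM MgCl2. Heating for 3 min spanned 48°C-58°C, after which aliquots were pooled, adjusted to 0.5% NP-40 at 4°C and spun at 21,000xg for 90 min. TMTpro 16plex LC-MS/MS of the supernatant, with channel sums equalised, gave values recorded as log-two fold change in thermal stability against solvent controls, from duplicates.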

[1] = compound: C/C(=N\NC(=O)C1=CC(=CC=C1)S(=O)(=O)N2CCOCC2)/C3=C(C=CC(=C3)Cl)O
In short: as §1

[2] = compound: C1=CC(=CC=C1C2=NC3=C(N2)C=C(C=C3)C(=O)N)OC4=CC=C(C=C4)Cl
In short: as §1

[3] = compound: C1=CC2=C(C=CC(=C2)/C=C\3/C(=O)NC(=NCC4=CC=CS4)S3)N=C1
In short: as §1

[4] = compound: C1=CC2=NC=CN=C2C=C1/C=C/3\C(=O)NC(=O)S3
In short: as §1

[5] = compound: C1=CC=C(C=C1)C2=NC(=C(N2)C3=CC=NC=C3)C4=CC(=C(C=C4)Cl)O
In short: as §1

[6] = compound: C1=CC=C2C(=C1)C3=NNC4=CC=CC(=C43)C2=O
In short: as §1

[7] = compound: C1CCN(C1)C(=O)NC2=CC=CC(=C2)NC3=NC=C(C(=N3)NCCC4=CN=CN4)Br
In short: as §1

[8] = compound: C1CN(CCC1(CC2=CC=C(C=C2)Cl)N)C3=NC=NC4=C3C=CN4
In short: as §1

IRAK-1-4 Inhibitor I = compound: C1COCCN1CCN2C3=CC=CC=C3N=C2NC(=O)C4=CC(=CC=C4)[N+](=O)[O-] [IRAK-1-4 Inhibitor I]
In short: as §1

ibrutinib = compound: C=CC(=O)N1CCC[C@@H](n2nc(-c3ccc(Oc4ccccc4)cc3)c3c(N)ncnc32)C1 [ibrutinib]
In short: as §1

[9] = compound: CC(=O)c1cnc2ccc(-c3cc(Cl)c(O)c(Cl)c3)nc2c1N[C@H]1CC[C@H](CN(C)C)CC1
In short: as §1

ralimetinib = compound: CC(C)(C)Cn1c(N)nc2ccc(-c3[nH]c(C(C)(C)C)nc3-c3ccc(F)cc3)nc21 [ralimetinib]
In short: as §1

[10] = compound: CC(C)(O)CC(=O)NCCn1ccc2ncnc(Nc3ccc(Oc4cccc(C(F)(F)F)c4)c(Cl)c3)c21
In short: as §1

[11] = compound: CC(C)C1=C2N=C(C=C(N2N=C1)NCC3=CC=CC=C3)NCCCCCCN
In short: as §1

[12] = compound: CC1=C(C(CC(=O)N1)C2=CC=C(C=C2)C(F)(F)F)C(=O)NC3=C(C=C4C(=C3)C=NN4)F
In short: as §1

[13] = compound: CC1=C(C2=C(C=C1)C(=O)C3=CC=CC=C3N2CCCN)C
In short: as §1

[14] = compound: CC1=C(C=C(C=C1)NC(=O)C2=CC(=CC=C2)C(C)(C)C#N)NC3=CC4=C(C=C3)N=CN(C4=O)C
In short: as §1

[15] = compound: CC1=C(C=C(C=C1)NC(=O)C2=CC(=CC=C2)N(C)C)NC(=O)C3=CC=C(C=C3)O
In short: as §1

[16] = compound: CC1=CC=C(C=C1)SC2=C3C=C(SC3=CN=C2)C(=O)N
In short: as §1

Measured: log2 fold change

INF2 (UniProt Q27J81)
Sequence of UniProt Q27J81 (Q27J81 whole entry, looked up): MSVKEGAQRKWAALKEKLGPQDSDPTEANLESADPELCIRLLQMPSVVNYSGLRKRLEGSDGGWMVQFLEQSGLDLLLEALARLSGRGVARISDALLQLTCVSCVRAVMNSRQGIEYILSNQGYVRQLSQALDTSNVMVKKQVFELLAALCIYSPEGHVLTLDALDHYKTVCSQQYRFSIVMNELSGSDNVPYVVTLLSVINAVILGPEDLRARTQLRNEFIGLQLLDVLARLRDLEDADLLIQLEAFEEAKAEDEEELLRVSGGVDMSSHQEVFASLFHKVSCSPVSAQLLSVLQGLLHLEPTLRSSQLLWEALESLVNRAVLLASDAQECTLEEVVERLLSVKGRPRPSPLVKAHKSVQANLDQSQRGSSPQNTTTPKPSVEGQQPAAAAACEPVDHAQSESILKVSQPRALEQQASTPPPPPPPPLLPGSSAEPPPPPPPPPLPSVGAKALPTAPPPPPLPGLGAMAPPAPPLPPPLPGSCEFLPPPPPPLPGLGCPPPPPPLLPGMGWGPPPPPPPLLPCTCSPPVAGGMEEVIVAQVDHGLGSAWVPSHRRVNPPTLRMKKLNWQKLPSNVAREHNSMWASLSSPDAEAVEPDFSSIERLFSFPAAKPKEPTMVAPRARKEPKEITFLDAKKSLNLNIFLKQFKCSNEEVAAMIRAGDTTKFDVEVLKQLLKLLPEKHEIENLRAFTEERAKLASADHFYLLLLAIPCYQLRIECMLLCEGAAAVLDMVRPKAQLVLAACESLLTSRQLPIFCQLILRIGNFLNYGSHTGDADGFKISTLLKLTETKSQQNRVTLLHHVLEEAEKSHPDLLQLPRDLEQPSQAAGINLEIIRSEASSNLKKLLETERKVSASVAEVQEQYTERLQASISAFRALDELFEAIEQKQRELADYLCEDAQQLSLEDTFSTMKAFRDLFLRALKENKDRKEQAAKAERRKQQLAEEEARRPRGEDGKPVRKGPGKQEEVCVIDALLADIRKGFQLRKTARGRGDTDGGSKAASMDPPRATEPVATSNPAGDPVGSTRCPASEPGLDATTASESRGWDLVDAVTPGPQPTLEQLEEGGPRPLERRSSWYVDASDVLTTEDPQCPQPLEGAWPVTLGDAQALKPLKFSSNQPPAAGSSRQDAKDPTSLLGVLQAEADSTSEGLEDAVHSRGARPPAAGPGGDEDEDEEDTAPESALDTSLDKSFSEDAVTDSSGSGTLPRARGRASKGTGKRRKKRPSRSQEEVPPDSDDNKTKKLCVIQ
inactive: erlotinib 0.004 | [1] -0.014 | [2] -0.027 | [3] 0.069 | [4] 0.004 | [5] -0.024 | [6] -0.019 | [7] 0.031 | [8] 0.056 | IRAK-1-4 Inhibitor I -0.011 | ibrutinib 0.036 | [9] -0.007 | ralimetinib 0.018 | [10] 0.049 | [11] -0.012 | [12] 0.004 | [13] 0.07 | [14] -0.004 | [15] -0.027 | [16] -0.015

GSE1 (UniProt Q14687)
Sequence of UniProt Q14687 (Q14687 whole entry, looked up): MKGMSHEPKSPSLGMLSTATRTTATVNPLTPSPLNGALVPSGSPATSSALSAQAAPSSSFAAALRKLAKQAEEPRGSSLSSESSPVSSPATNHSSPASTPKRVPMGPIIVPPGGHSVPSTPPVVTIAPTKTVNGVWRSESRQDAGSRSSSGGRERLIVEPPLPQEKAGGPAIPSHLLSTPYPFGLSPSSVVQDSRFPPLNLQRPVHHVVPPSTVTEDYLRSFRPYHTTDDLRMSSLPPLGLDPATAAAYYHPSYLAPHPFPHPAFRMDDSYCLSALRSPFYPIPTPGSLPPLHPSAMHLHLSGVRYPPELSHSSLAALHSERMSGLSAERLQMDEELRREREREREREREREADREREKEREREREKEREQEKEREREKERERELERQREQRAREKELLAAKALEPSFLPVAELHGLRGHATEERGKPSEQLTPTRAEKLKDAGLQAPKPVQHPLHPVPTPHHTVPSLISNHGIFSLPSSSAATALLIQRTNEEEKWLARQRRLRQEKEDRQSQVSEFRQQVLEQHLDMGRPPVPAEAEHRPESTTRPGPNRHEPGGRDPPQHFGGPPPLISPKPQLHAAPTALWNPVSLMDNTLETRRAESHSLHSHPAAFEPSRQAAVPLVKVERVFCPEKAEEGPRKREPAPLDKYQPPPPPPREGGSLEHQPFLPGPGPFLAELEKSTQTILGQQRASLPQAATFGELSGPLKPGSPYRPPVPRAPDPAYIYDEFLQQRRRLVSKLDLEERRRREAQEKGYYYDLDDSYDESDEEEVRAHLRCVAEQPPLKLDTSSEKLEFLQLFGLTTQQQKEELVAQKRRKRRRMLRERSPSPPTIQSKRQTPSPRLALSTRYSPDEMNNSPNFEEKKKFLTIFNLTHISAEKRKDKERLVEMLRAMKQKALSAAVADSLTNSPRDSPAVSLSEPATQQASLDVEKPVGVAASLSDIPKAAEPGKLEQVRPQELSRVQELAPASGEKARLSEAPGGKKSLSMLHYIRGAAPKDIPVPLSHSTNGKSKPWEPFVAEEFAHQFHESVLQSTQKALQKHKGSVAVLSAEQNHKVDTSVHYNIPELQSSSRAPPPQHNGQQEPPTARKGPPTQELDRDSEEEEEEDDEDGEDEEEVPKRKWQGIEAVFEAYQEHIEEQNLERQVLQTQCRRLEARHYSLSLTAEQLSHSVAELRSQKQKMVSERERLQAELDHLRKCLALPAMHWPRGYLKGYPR
inactive: erlotinib 0.012 | [1] -0.022 | [2] 0.025 | [3] 0.003 | [4] -0.001 | [5] -0.013 | [6] -0.048 | [7] -0.032 | [8] -0.018 | IRAK-1-4 Inhibitor I -0.011 | ibrutinib 0.006 | [9] -0.021 | ralimetinib 0.015 | [10] -0.026 | [11] -0.004 | [12] -0.009 | [13] 0.008 | [14] -0.055 | [15] 0.035 | [16] -0.016

HDLBP, A0A024R4E5
inactive: erlotinib 0.043 | [1] 0.008 | [2] 0.02 | [3] -0.001 | [4] -0.024 | [5] -0.001 | [6] -0.046 | [7] -0.003 | [8] 0.004 | IRAK-1-4 Inhibitor I -0.005 | ibrutinib -0.034 | [9] -0.007 | ralimetinib 0.029 | [10] -0.014 | [11] -0.012 | [12] 0.007 | [13] -0.004 | [14] -0.009 | [15] 0.042 | [16] 0.003

HSP90AA4P (UniProt Q58FG1)
inactive: erlotinib -0.064 | [1] 0.994 | [2] 0.097 | [3] 0.018 | [4] -0.129 | [5] 0.023 | [6] -0.003 | [7] -0.032 | [8] -0.09 | IRAK-1-4 Inhibitor I 0.081 | ibrutinib 0.026 | [9] -0.123 | ralimetinib -0.011 | [10] -0.055 | [11] 0.021 | [12] -0.071 | [13] -0.045 | [14] 0.073 | [15] 0.097 | [16] -0.051

GMIP (UniProt Q9P107)
Sequence of UniProt Q9P107 (Q9P107 whole entry, looked up): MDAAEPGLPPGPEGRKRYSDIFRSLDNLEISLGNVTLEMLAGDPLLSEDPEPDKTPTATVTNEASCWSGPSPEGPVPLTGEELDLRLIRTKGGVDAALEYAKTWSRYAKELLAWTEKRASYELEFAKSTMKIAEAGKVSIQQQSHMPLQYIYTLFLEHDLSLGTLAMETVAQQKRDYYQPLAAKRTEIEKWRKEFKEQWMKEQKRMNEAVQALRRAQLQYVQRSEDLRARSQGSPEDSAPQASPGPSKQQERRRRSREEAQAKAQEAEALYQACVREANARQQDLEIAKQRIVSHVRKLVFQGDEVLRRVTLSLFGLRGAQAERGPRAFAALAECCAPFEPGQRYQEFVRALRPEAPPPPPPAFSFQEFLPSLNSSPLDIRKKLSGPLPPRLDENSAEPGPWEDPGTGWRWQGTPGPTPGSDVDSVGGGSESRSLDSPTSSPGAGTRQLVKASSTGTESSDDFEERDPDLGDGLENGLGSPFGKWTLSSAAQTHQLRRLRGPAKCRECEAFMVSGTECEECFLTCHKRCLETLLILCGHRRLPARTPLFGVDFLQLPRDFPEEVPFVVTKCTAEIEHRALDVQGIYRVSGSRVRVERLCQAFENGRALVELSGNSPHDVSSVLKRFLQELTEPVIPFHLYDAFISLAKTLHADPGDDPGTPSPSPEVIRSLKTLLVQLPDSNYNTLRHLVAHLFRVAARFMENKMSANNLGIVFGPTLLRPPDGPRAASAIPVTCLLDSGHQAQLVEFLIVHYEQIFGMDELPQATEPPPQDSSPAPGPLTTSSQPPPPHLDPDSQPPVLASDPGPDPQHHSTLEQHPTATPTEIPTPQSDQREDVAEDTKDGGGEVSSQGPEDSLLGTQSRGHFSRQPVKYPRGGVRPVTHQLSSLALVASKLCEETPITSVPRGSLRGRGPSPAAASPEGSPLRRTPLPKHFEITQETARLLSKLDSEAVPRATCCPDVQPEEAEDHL
inactive: erlotinib 0.014 | [1] 0.019 | [2] -0.02 | [3] -0.029 | [4] 0.009 | [5] 0.068 | [6] 0.03 | [7] -0.063 | [8] 0.019 | IRAK-1-4 Inhibitor I 0.025 | ibrutinib 0.182 | [9] 0.027 | ralimetinib 0.023 | [10] -0.11 | [11] -0.017 | [12] 0.029 | [13] 0.03 | [14] 0.019 | [15] -0.068 | [16] 0.045

GNB1 (UniProt P62873)
inactive: erlotinib 0.053 | [1] 0.018 | [2] 0.082 | [3] -0.019 | [4] -0.015 | [5] -0.022 | [6] 0.023 | [7] -0.017 | [8] -0.031 | IRAK-1-4 Inhibitor I 0.012 | ibrutinib 0.018 | [9] -0.018 | ralimetinib -0.036 | [10] 0.057 | [11] 0.003 | [12] -0.052 | [13] 0.076 | [14] 0.145 | [15] -0.076 | [16] -0.011

IMMT (UniProt Q16891)
Sequence of UniProt Q16891 (Q16891 whole entry, looked up): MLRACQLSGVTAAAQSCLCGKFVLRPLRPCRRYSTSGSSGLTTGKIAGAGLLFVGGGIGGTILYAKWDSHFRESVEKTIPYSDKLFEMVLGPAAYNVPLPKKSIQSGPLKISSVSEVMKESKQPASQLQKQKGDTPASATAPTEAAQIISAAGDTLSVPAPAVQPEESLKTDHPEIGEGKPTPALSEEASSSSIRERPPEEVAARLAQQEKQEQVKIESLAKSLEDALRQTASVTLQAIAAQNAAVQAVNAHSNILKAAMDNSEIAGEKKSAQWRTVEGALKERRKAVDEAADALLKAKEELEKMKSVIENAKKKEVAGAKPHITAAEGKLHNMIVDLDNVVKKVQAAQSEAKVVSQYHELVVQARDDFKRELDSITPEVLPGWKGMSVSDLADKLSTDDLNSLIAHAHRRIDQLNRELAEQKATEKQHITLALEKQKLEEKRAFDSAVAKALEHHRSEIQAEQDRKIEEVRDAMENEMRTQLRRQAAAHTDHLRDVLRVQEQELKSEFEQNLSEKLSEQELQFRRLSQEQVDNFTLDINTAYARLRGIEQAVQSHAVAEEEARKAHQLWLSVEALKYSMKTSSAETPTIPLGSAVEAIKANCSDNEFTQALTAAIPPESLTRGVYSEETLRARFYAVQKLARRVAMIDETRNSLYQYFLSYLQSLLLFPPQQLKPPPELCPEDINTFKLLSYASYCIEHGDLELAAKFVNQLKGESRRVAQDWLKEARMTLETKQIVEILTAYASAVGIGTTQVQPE
inactive: erlotinib 0.008 | [1] 0.058 | [2] -0.176 | [3] 0.035 | [4] 0.024 | [5] -0.001 | [6] -0.031 | [7] 0.016 | [8] -0.026 | IRAK-1-4 Inhibitor I -0.007 | ibrutinib -0.015 | [9] 0.006 | ralimetinib -0.018 | [10] -0.045 | [11] -0.017 | [12] -0.007 | [13] 0.038 | [14] 0.003 | [15] 0.011 | [16] 0.031

IRF2BP1 (UniProt Q8IU81)
inactive: erlotinib -0.024 | [1] -0.114 | [2] 0.022 | [3] -0.016 | [4] 0.021 | [5] -0.039 | [6] -0.021 | [7] -0.057 | [8] 0.006 | IRAK-1-4 Inhibitor I -0.018 | ibrutinib 0.003 | [9] 0.027 | ralimetinib 0.008 | [10] 0.02 | [11] 0.006 | [12] -0.016 | [13] -0.027 | [14] 0.02 | [15] -0.001 | [16] -0.038

HNRNPAB isoform 3 (UniProt Q99729)
inactive: erlotinib -0.032 | [1] -0.214 | [2] 0.017 | [3] -0.007 | [4] 0.002 | [5] -0.001 | [6] -0.012 | [7] 0.003 | [8] 0 | IRAK-1-4 Inhibitor I 0.009 | ibrutinib -0.029 | [9] -0.159 | ralimetinib -0.037 | [10] 0.006 | [11] -0.007 | [12] 0.055 | [13] -0.003 | [14] -0.01 | [15] -0.013 | [16] 0

HDAC6 (UniProt Q9UBN7)
inactive: erlotinib -0.025 | [1] -0.002 | [2] -0.025 | [3] -0.006 | [4] -0.014 | [5] -0.042 | [6] -0.034 | [7] -0.001 | [8] -0.023 | IRAK-1-4 Inhibitor I 0.008 | ibrutinib -0.051 | [9] 0.003 | ralimetinib -0.024 | [10] -0.041 | [11] -0.014 | [12] -0.036 | [13] -0.002 | [14] 0.008 | [15] -0.01 | [16] 0.01

HS1BP3 (UniProt Q53T59)
inactive: erlotinib -0.019 | [1] -0.04 | [2] 0.007 | [3] -0.013 | [4] -0.027 | [5] -0.031 | [6] 0.029 | [7] -0.022 | [8] 0.01 | IRAK-1-4 Inhibitor I 0.01 | ibrutinib -0.01 | [9] 0.001 | ralimetinib 0.017 | [10] 0 | [11] -0.013 | [12] 0.005 | [13] 0.056 | [14] 0.016 | [15] -0.005 | [16] -0.013

GTF3C5 isoform 3 (UniProt Q9Y5Q8)
inactive: erlotinib -0.002 | [1] -0.042 | [2] -0.01 | [3] 0.007 | [4] -0.024 | [5] -0.019 | [6] -0.03 | [7] 0.072 | [8] 0.019 | IRAK-1-4 Inhibitor I -0.015 | ibrutinib 0.029 | [9] 0.034 | ralimetinib 0.009 | [10] 0.005 | [11] -0.016 | [12] 0.025 | [13] -0.007 | [14] 0.015 | [15] 0.003 | [16] 0.008

IMPDH1 isoform 6 (UniProt P20839)
inactive: erlotinib 0.018 | [1] 0.036 | [2] -0.031 | [3] 0.009 | [4] -0.001 | [5] -0.001 | [6] 0.017 | [7] 0.028 | [8] 0.032 | IRAK-1-4 Inhibitor I 0.003 | ibrutinib -0.007 | [9] 0.009 | ralimetinib 0.034 | [10] -0.007 | [11] 0.01 | [12] -0.039 | [13] 0.033 | [14] 0.014 | [15] -0.005 | [16] -0.004

KBTBD2 (UniProt Q8IY47)
inactive: erlotinib -0.002 | [1] 0.019 | [2] 0.056 | [3] 0 | [4] 0.011 | [5] 0.016 | [6] -0.079 | [7] -0.023 | [8] 0.052 | IRAK-1-4 Inhibitor I 0.097 | ibrutinib -0.005 | [9] -0.039 | ralimetinib -0.113 | [10] -0.227 | [11] 0 | [12] 0.001 | [13] -0.036 | [14] 0.116 | [15] 0 | [16] -0.041

HLCS (UniProt P50747)
Sequence of UniProt P50747 (P50747 whole entry, looked up): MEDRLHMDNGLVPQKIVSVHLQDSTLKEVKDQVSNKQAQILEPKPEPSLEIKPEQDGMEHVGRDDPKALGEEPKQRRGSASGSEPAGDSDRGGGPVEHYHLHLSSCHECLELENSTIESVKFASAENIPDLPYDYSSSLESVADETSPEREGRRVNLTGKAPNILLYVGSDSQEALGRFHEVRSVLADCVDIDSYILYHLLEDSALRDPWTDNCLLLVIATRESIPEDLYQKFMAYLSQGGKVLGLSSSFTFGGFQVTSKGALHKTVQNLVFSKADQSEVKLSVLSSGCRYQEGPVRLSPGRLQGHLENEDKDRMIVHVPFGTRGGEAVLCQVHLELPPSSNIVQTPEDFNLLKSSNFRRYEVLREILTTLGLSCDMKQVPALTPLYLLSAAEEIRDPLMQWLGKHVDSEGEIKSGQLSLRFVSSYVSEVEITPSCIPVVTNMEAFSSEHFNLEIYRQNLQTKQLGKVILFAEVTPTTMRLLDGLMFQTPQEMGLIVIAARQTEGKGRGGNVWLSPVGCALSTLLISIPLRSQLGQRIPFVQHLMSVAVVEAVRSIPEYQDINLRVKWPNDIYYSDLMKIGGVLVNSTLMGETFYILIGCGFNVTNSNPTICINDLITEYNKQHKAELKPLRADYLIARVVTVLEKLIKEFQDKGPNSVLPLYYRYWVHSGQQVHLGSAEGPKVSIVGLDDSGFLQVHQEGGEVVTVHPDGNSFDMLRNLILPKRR
inactive: erlotinib 0.019 | [1] -0.071 | [2] 0.013 | [3] 0.03 | [4] -0.017 | [5] -0.004 | [6] -0.019 | [7] 0.008 | [8] -0.034 | IRAK-1-4 Inhibitor I -0.008 | ibrutinib 0.012 | [9] 0.023 | ralimetinib -0.005 | [10] -0.019 | [11] -0.025 | [12] 0.018 | [13] -0.015 | [14] 0.029 | [15] 0.057 | [16] -0.032
